Experimental data: PubChem BioAssay (NCI)
This is part of a sample that, as a whole, favours compounds with a hit. Of some 83,000 tested, about 20% had one in any assay.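 For each line, cells grew in 96-well plates with the test compound present at a single concentration for 48 hours.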 A number with no mark means an inactive call. The source made the active and inactive calls. How the source made its calls: active means growth percent below 10; inactive means the rest.

The compounds below were run on MDA-MB-468 breast (assay: NCI-60 one-dose screen, 48 h (100 = growth as untreated, 0 = no growth, -100 = all killed)). Conditions: 10 µM unless noted.

Row | SMILES | growth
1 | CC(=O)C1Cc2ccccc2C1=O (centres undefined) | 105%
2 | NC(=O)SCC(=O)NNc1ccccc1 | 92.9%
3 | COc1ccc2[nH]cc(-c3nonc3-c3c[nH]c4ccc(Br)cc34)c2c1 | 77.8%
4 | CCN1/C(=C/C=C/C=C/c2sc3ccccc3[n+]2CC)Sc2ccccc21 | -81% (active)
